Measurements from PubChem BioAssay.
Active and inactive are the calls of the source. Unless noted, the rule behind the calls is not given here.

Tests used:
[1] = tested on: XIP peptide (Xip251-270) binding; test: small-molecule binders of XIP peptide, primary screen, biochemical, small-molecule microarray, fluorescence 635/667 nm, 0.1 µg/mL protein (AID 1182); settings: fluorescent protein binding, 635 nm, higher = more signal, called active from +8 up or from −8 down
[2] = tested on: XIP peptide (Xip251-270); test: small-molecule binders of XIP peptide, primary screen, biochemical, small-molecule microarray, fluorescence 635/667 nm, 0.5 µg/mL protein (AID 1183); settings: small-molecule microarray binding, fluorescence 635 nm; higher = more signal
[3] = Plasmodium falciparum growth inhibition, primary screen, strain 3D7, DAPI fluorescence, 100 nL (AID 1184);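 note: parasites grown inside human red blood cells in medium with human serum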; settings: P. falciparum 3D7 growth, 3 d, higher = more signal
[4] = target: Homeobox protein Hox-A13 (Mus musculus) (UniProt Q62424); test: inhibitors of HoxA13-DNA binding, primary screen, biochemical, fluorescence polarization, labeled oligonucleotide (AID 1185); settings: 15 min, higher = more signal, called active from +8 up or from −8 down
[5] = inhibitors of hydroxyurea-induced Chk1 phosphorylation, primary screen, imaging, HeLa, phospho-Chk1 antibody, percent positive cells (AID 1186); settings: hydroxyurea-induced phospho-Chk1 immunofluorescence imaging, higher = more signal
[6] = inhibitors of hydroxyurea-induced Chk1 phosphorylation, primary screen, imaging, HeLa, phospho-Chk1 nuclear intensity (AID 1187); settings: hydroxyurea-induced phospho-Chk1 immunofluorescence imaging, higher = more signal

Chain of Homeobox protein Hox-A13 (Mus musculus) (Q62424 whole entry, looked up): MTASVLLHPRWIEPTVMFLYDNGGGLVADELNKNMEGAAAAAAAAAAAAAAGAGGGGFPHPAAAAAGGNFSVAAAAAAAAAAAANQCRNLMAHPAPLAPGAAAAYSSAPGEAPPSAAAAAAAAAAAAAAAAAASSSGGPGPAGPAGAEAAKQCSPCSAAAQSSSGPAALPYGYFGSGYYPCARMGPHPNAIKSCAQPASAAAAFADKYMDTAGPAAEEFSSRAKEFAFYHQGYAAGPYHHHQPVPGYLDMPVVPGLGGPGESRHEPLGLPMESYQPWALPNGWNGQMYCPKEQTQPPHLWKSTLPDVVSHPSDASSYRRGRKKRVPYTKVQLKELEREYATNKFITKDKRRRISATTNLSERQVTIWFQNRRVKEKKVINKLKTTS

## CC(C)CNC(=O)[C@@]1(c2ccc([N+](=O)[O-])cc2)CC(=O)N(CC23CC4CC(CC(C4)C2)C3)[C@@H]1c1ccc(CO)cc1
[1]
  composite z-score: 1.1 (inactive)
[2]
  composite z-score: 0.796
[3]
  z-score: 0.0716
[4]
  z-score: -4.17 (inactive)
[5]
  z-score: -0.471 (inactive)
[6]
  z-score: -0.141 (inactive)

## O=C1O[C@H](c2ccccc2)[C@H](c2ccccc2)N2[C@H]1[C@@H](C(=O)Nc1nc3ccccc3s1)[C@]1(C(=O)Nc3ccccc31)[C@H]2c1ccc(O)cc1
[1]
  composite z-score: -0.0105 (inactive)
[2]
  composite z-score: 0.143
[3]
  z-score: -0.739
[4]
  z-score: -0.0851 (inactive)
[5]
  z-score: 0.282 (inactive)
[6]
  z-score: 0.134 (inactive)

## CCCCCN1CC=CC23O[C@@H]4/C=C\CCC(C)OC(=O)C4[C@H]2C(=O)N(CCCCCO)[C@@H]3C1=O (stereo not given in full)
[1]
  composite z-score: -0.263 (inactive)
[2]
  composite z-score: 0.0185
[3]
  z-score: -1.24
[4]
  z-score: -4.05 (inactive)
[5]
  z-score: -0.464 (inactive)
[6]
  z-score: 0.131 (inactive)

## COCCOC(=O)N1C(=O)[C@@]2(c3cc(C#CCNC(N)=O)ccc31)[C@H](c1ccc(O)cc1)N1[C@H](c3ccccc3)[C@H](c3ccccc3)OC(=O)[C@H]1[C@@H]2C(=O)NC[C@H](O)c1ccccc1
[1]
  composite z-score: 1.82 (inactive)
[2]
  composite z-score: 0.733
[3]
  z-score: -0.0916
[4]
  z-score: -3.19 (inactive)
[5]
  z-score: -0.107 (inactive)
[6]
  z-score: -0.369 (inactive)

## CCCCC(O)C1C=CC2C(=O)N(C3CCCCC3)C(=O)C2N1Nc1ccc(OC)cc1 (stereo not given)
[1]
  composite z-score: 0.222 (inactive)
[2]
  composite z-score: 0.808
[3]
  z-score: -0.265
[4]
  z-score: -3.58 (inactive)
[5]
  z-score: 0.895 (inactive)
[6]
  z-score: 0.719 (inactive)

## O=C1C[C@]2(c3ccc([N+](=O)[O-])cc3)C(=O)N(CC(F)(F)F)c3cc(CO)ccc3[C@H]2N1CC12CC3CC(CC(C3)C1)C2
[1]
  composite z-score: 0.2 (inactive)
[2]
  composite z-score: 0.822
[3]
  z-score: 0.0278
[4]
  z-score: 0.2 (inactive)
[5]
  z-score: -0.151 (inactive)
[6]
  z-score: -0.382 (inactive)

## C=CCC(OC(C)=O)[C@@H]1[C@@H](N(Cc2cc3ccccc3o2)C(=O)c2ccc(C)cc2)c2cc(OCCCO)ccc2N1C(=O)c1ccc2ccccc2c1 (stereo not given in full)
[1]
  composite z-score: -0.014 (inactive)
[2]
  composite z-score: -0.152
[3]
  z-score: -0.585
[4]
  z-score: -1.33 (inactive)
[5]
  z-score: -0.252 (inactive)
[6]
  z-score: 0.0758 (inactive)

## COc1ccc([Si](C)(C)[C@@H]2[C@@H](CCn3cc([C@H](O)c4ccccc4)nn3)O[C@]3(C(=O)N(Cc4ccc(N5C(=O)c6cccc7cccc5c67)cc4)c4ccccc43)[C@H]2C)cc1
[1]
  composite z-score: 1.02 (inactive)
[2]
  composite z-score: 0.182
[3]
  z-score: -2.8
[4]
  z-score: 0.474 (inactive)
[5]
  z-score: -0.506 (inactive)
[6]
  z-score: -0.524 (inactive)

## CC(c1ccccc1)C(O)C1C=CC2C(=O)NC(=O)C2N1Nc1ccccn1 (stereo not given)
[1]
  composite z-score: 0.197 (inactive)
[2]
  composite z-score: 0.676
[3]
  z-score: 0.196
[4]
  z-score: -1.82 (inactive)
[5]
  z-score: 0.651 (inactive)
[6]
  z-score: 0.136 (inactive)

## O=C/C=C/c1ccc(Cl)cc1
[1]
  composite z-score: -1.5 (inactive)
[2]
  composite z-score: -0.314
[3]
  z-score: 0.364
[4]
  z-score: 0.168 (inactive)
[5]
  z-score: -0.0674 (inactive)
[6]
  z-score: -0.659 (inactive)

## C=CCC(OC(C)=O)[C@@H]1[C@@H](N(Cc2ccc(-c3ccccc3)cc2)C(=O)Cc2ccc(F)cc2)c2cc(OCCCO)ccc2N1C(=O)c1ccc2ccccc2n1 (stereo not given in full)
[1]
  composite z-score: -0.517 (inactive)
[2]
  composite z-score: -0.32
[3]
  z-score: -1.35
[4]
  z-score: -1.5 (inactive)
[5]
  z-score: 0.344 (inactive)
[6]
  z-score: -0.0849 (inactive)

## CS(=O)(=O)CCOC(=O)C1=CC(CCCO)=CC(c2cccs2)N(Cc2cc3c(cc2Br)OCO3)C=C1C(=O)OCCS(C)(=O)=O (stereo not given)
[1]
  composite z-score: 0.555 (inactive)
[2]
  composite z-score: 0.634
[3]
  z-score: -3.01
[4]
  z-score: -2.91 (inactive)
[5]
  z-score: -0.169 (inactive)
[6]
  z-score: 0.132 (inactive)

## COCCOC(=O)N1C(=O)[C@@]2(c3cc(C#CCC(C(=O)OC)C(=O)OC)ccc31)[C@H](c1ccccc1OCCO)N1[C@H](c3ccccc3)[C@H](c3ccccc3)OC(=O)[C@H]1[C@@H]2C(=O)N1CCc2cc(OC)c(OC)cc2C1
[1]
  composite z-score: 0.201 (inactive)
[2]
  composite z-score: 0.64
[3]
  z-score: -2.06
[4]
  z-score: 0.498 (inactive)
[5]
  z-score: -0.122 (inactive)
[6]
  z-score: 0.261 (inactive)

## CCOC(=O)C[C@H]1[C@H](OC(=O)c2ccccc2-c2ccccc2)[C@@H](NC(=O)Cc2ccc(OC)cc2)c2cc(OCCCO)ccc2N1C(=O)c1ccccc1
[1]
  composite z-score: 0.277 (inactive)
[2]
  composite z-score: 0.127
[3]
  z-score: -1.6
[4]
  z-score: -3.88 (inactive)
[5]
  z-score: 0.422 (inactive)
[6]
  z-score: 0.137 (inactive)

## C=CCC(OC(C)=O)[C@@H]1[C@@H](N(Cc2ccc(-c3cccc(C(F)(F)F)c3)o2)C(=O)c2ccc(C)cc2)c2cc(OCCCO)ccc2N1C(=O)c1ccc(-c2ccccc2)cc1 (stereo not given in full)
[1]
  composite z-score: 2.96 (inactive)
[2]
  composite z-score: 0.0783
[3]
  z-score: -2.5
[4]
  z-score: -1.07 (inactive)
[5]
  z-score: -0.205 (inactive)
[6]
  z-score: -0.266 (inactive)

## CCOC(=O)C1=CC[C@@H](c2ccccc2Cl)N(S(=O)(=O)c2ccc(C)cc2)C1
[1]
  composite z-score: 0.792 (inactive)
[2]
  composite z-score: 0.488
[3]
  z-score: -2.06
[4]
  z-score: -2.78 (inactive)
[5]
  z-score: -1.55 (inactive)
[6]
  z-score: -1.77 (inactive)

## COC(=O)[C@@]1(Cc2ccccc2)[C@H]2c3cc(C(=O)N(C)C)n(Cc4cc(C)n(C)n4)c3C[C@H]2CN1C(=O)c1ccccc1
[1]
  composite z-score: -0.0185 (inactive)
[2]
  composite z-score: 0.635
[3]
  z-score: -1.19
[4]
  z-score: -5.13 (inactive)
[5]
  z-score: 0.489 (inactive)
[6]
  z-score: 0.42 (inactive)

## O=C(OCCF)C1=CCC(c2cccc(Cl)c2)O1 (stereo not given)
[1]
  composite z-score: -0.131 (inactive)
[2]
  composite z-score: 0.0075
[3]
  z-score: 0.65
[4]
  z-score: -0.701 (inactive)
[5]
  z-score: 0.0006 (inactive)
[6]
  z-score: 0.215 (inactive)

## CC=CC(O)C1C=CC2C(=O)N(c3ccccc3)C(=O)C2N1Nc1ccc(C(C)C)cc1 (stereo not given)
[1]
  composite z-score: 0.213 (inactive)
[2]
  composite z-score: 0.766
[3]
  z-score: -0.747
[4]
  z-score: -2.24 (inactive)
[5]
  z-score: 0.55 (inactive)
[6]
  z-score: 0.538 (inactive)

## O=C(CCN1CCOCC1)c1cccc(O)c1
[1]
  composite z-score: 1.55 (inactive)
[2]
  composite z-score: 0.421
[3]
  z-score: -1.5
[4]
  z-score: -2.35 (inactive)
[5]
  z-score: -0.111 (inactive)
[6]
  z-score: 0.114 (inactive)

## COCCOC(=O)N1C(=O)[C@@]2(c3cc(C#CCC(C(=O)OC)C(=O)OC)ccc31)[C@H](C(=O)N1CCCCCCC1)[C@H]1C(=O)O[C@H](c3ccccc3)[C@H](c3ccccc3)N1[C@@H]2c1ccc(OCCO)cc1
[1]
  composite z-score: 0.968 (inactive)
[2]
  composite z-score: 0.746
[3]
  z-score: -1.79
[4]
  z-score: -15.8 (active)
[5]
  z-score: -0.479 (inactive)
[6]
  z-score: -0.719 (inactive)

## COCCOC(=O)N1C(=O)[C@@]2(c3cc(C#CCC(C(=O)OC)C(=O)OC)ccc31)[C@H](C(=O)N1CCN(c3ncccn3)CC1)[C@H]1C(=O)O[C@H](c3ccccc3)[C@H](c3ccccc3)N1[C@@H]2c1ccc(OCCO)cc1
[1]
  composite z-score: 0.262 (inactive)
[2]
  composite z-score: 0.698
[3]
  z-score: -2.22
[4]
  z-score: 2.45 (inactive)
[5]
  z-score: -0.576 (inactive)
[6]
  z-score: -0.833 (inactive)

## COc1ccc([Si](C)(C)[C@H]2[C@H](CCn3cc([C@H](O)c4ccccc4)nn3)O[C@@]3(C(=O)N(Cc4cccc(N5CCC5=O)c4)c4ccccc43)[C@@H]2C)cc1
[1]
  composite z-score: 0.275 (inactive)
[2]
  composite z-score: 0.444
[3]
  z-score: -1.98
[4]
  z-score: -2.56 (inactive)
[5]
  z-score: -1.17 (inactive)
[6]
  z-score: -0.364 (inactive)

## Cc1ccccc1C(O)C1C=CC2C(=O)N(C)C(=O)C2N1Nc1ccccc1 (stereo not given)
[1]
  composite z-score: 0.381 (inactive)
[2]
  composite z-score: 0.632
[3]
  z-score: 1.11
[4]
  z-score: -3.24 (inactive)
[5]
  z-score: 0.251 (inactive)
[6]
  z-score: -0.594 (inactive)

## N#Cc1ccc(NN2C(C(O)c3ccc([N+](=O)[O-])cc3)C=CC3C(=O)N(c4ccccc4)C(=O)C32)cc1 (stereo not given)
[1]
  composite z-score: 0.311 (inactive)
[2]
  composite z-score: 0.807
[3]
  z-score: 0.272
[4]
  z-score: -4.27 (inactive)
[5]
  z-score: 0.446 (inactive)
[6]
  z-score: 0.5 (inactive)

## COC(=O)[C@@]1(Cc2ccccc2)[C@H]2c3cc(C(=O)N4CCCC4)n(Cc4ccc(C)o4)c3C[C@H]2CN1C(=O)c1ccccc1
[1]
  composite z-score: 1.04 (inactive)
[2]
  composite z-score: 0.814
[3]
  z-score: -1.11
[4]
  z-score: -4.62 (inactive)
[5]
  z-score: 0.56 (inactive)
[6]
  z-score: 0.421 (inactive)

## C=C(COC)C(=O)CC[C@@H](OC(=O)c1cccnc1)c1ccc(CO)o1
[1]
  composite z-score: 0.457 (inactive)
[2]
  composite z-score: 0.496
[3]
  z-score: -0.469
[4]
  z-score: -4.3 (inactive)
[5]
  z-score: 0.201 (inactive)
[6]
  z-score: 0.679 (inactive)

## C=CCOC(=O)[C@@H]1[C@H]2C(=O)O[C@H](c3ccccc3)[C@H](c3ccccc3)N2[C@H](c2ccc(OCCOC(=O)[C@@H]3C[C@@H]4C(=O)NCC(=O)N4[C@@H]3c3cccc(OCCO)c3)cc2)[C@@]12C(=O)Nc1ccc(I)cc12
[1]
  composite z-score: 0.567 (inactive)
[2]
  composite z-score: 0.765
[3]
  z-score: -1.6
[4]
  z-score: 0.8 (inactive)
[5]
  z-score: 1.07 (inactive)
[6]
  z-score: 0.783 (inactive)

## CN(C)C(=O)[C@@]1(CCC(=O)OC(C)(C)C)N=C(c2ccc(OCCCO)cc2)O[C@H]1c1ccccc1
[1]
  composite z-score: 0.373 (inactive)
[2]
  composite z-score: 0.909
[3]
  z-score: -1.8
[4]
  z-score: -5.79 (inactive)
[5]
  z-score: 0.196 (inactive)
[6]
  z-score: 0.0613 (inactive)

## O=C1c2ccccc2[C@@]2(Cc3ccccc3N(Cc3ccccc3)C2=O)[C@H](c2ccc(CO)cc2)N1C1CCCCC1
[1]
  composite z-score: -0.204 (inactive)
[2]
  composite z-score: 0.299
[3]
  z-score: -0.0438
[4]
  z-score: -1.21 (inactive)
[5]
  z-score: 0.0191 (inactive)
[6]
  z-score: 0.359 (inactive)
